Results on 12 compounds are retold here after PubChem BioAssay (NCI).

The panel holds about 83,000 compounds, 20% with a hit somewhere; the sample as a whole holds those more often.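 48-hour exposure, single concentration, 96-well plates; percent growth endpoint where 0 means no net growth. Active: below 10.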 Unmarked numbers belong to inactive results. Active and inactive are the calls of the source.

The assay has as its system K-562 leukemia. Put plainly: NCI-60 one-dose screen, 48 h (100 = growth as untreated, 0 = no growth, -100 = all killed). The settings on record: 10 µM unless noted.
On to `Cc1cc(-c2nc3ccccc3s2)ccc1NC(=O)COc1ccc(Cl)cc1`, for which the growth was 93.7%.
With `C[C@H](CCC(=O)O)[C@H]1CC[C@H]2[C@@H]3CC[C@@H]4/C(=C\c5ccco5)C(=O)/C(=C\c5ccco5)C[C@]4(C)[C@H]3CC[C@]12C` the figure was 30%.
With `COc1cc2c(c(OC)c1OC)-c1ccc(N=NC(N)=S)c(=O)cc1[C@@H](NC(C)=O)CC2`, the growth is 9.08% (active).
With `c1ccc(CSc2ncnc3nc[nH]c23)nc1` the figure was 96.7%; with `CC(=O)Nc1ccc2c(c1)c(NC(C)=O)nn2C(=O)Nc1ccc(Cc2ccccc2)cc1`, 18.2%.
As for `COc1cc2c(=O)n(CC3CCCCC3)c3c4cc[nH]c4ncc3c2cc1OC`, the growth is 5.36% (active).
For the compound `COC1/C=C\OC2(C)Oc3c(C)c(O)c4c(O)c(c(CN(C)CCO)c(O)c4c3C2=O)NC(=O)/C(C)=C\C=C/C(C)C(O)C(C)C(O)C(C)C(OC(C)=O)C1C` (configuration not stated), the growth was 92.3%.
With `Cc1cc(N/N=C/c2nc(-c3ccc(Cl)cc3)oc2C)c2cc(Cl)ccc2n1` the figure was -15.8% (active).
For `C=C1CC[C@@H]2[C@](C)(COC(C)=O)[C@H](OC(C)=O)CC[C@@]2(C)[C@@H]1CC(NCc1ccc(F)cc1)C1=CCOC1=O` (some centres not stated) the value was 18.8%; for `Cn1c2c(Cl)c(Cl)ccc2c2ccn3c(=O)c4ccccc4nc3c21`, 109%.
Consider `CCOC(=O)Cc1cnn(C)c1NC(=O)c1ccc(Cl)cc1NC(C)=O`, for which the growth is 103%.
With `COc1ccc(-c2cc(NC(=O)Nc3ccc(O)cc3)no2)cc1` the figure was 29.2%.
